Screening results as filed in PubChem BioAssay.
HCV inh = HCV inhibition; Huh7.5.1 HCVcc-Cre infection, luciferase reporter, 44 h; AID 651820; Potency, µM (doses to about 41.8 µM), usual class: inhibitors; hit rate 3.4% among 340,000
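After 44 h co-culture of compound, cells and HCVcc-Cre (~0.5 moi), substrate is added for 15 min at room temperature and luciferase measured over 15 sec. Cells were seeded at 1,000/well and pre-cultured 4 h.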
Pf growth 96h = P. falciparum growth inhibition at 96 hour, primary screen for plastid delayed-death inhibitors | AID 504834 | Potency, µM (titrated, usually from 28.7 µM), hits mostly inhibitors | P. falciparum luciferase reporter growth, 96 h | hit rate 6.9% among 320,000
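Luminescence readout: decreased luciferase signal marks inhibited growth of reporter-expressing P. falciparum in infected red cells (2% hematocrit, 0.05% parasitemia final), exposed to compound two generations (96 h, 37 C, 5% CO2).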
Sm TGR block = inhibitors of Schistosoma mansoni thioredoxin glutathione reductase; Q962Y6; purified TGR, DTNB reduction, TNB absorbance 405 nm; Potency, µM (top dose mostly 114 µM), usual class: inhibitors; hit rate 3% among 360,000; also: nearly all actives have a fitted effect of over 60% in size
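First, TGR (20 nM dispensed) and NADPH were mixed with compound. Second, a 15 min room-temperature incubation followed. Third, further NADPH and then DTNB were added to start the reaction. Finally, TNB absorbance was monitored kinetically.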
HCMV antiviral = human cytomegalovirus inhibition; hit rate 4.5% among 410,000; activity change, negative = inhibition, % at 57.5 µM; HFF cells, HCMV-luciferase reporter, 72 h; active compounds read low; AID 1259415; in the data active = activity change below about -60%; inconclusive = no clear call, values can overlap the other calls; inactive = above about -39%
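HFF cells seeded 16 h at 37C, treated with compounds, infected with luciferase-reporter HCMV at MOI 1 PFU/cell; luciferase read at 72 h post infection, normalized to buffer-only and Salinomycin controls.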
Pf growth 48h = inhibits P. falciparum growth in the first generation, 48 h. P. falciparum luciferase growth in erythrocytes, 48 h. Potency, µM (doses to about 28.7 µM), most hits filed as inhibitors. hit rate 5.9% among 310,000
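Firefly luciferase activity from engineered P. falciparum reports growth; inhibitors lower the luminescent signal. Cultures contained 2% hematocrit erythrocytes at 0.1% final parasitemia.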
SARS PLpro yeast = inhibitors of SARS-CoV papain-like protease in yeast. hit rate 0.19% among 330,000. S. cerevisiae expressing SARS-CoV PLpro, growth rescue. Potency, µM (top dose mostly 32.9 µM), actives largely listed as activators; calls by dose curve; also: nearly all actives have a fitted effect of over 55% in size
Numbers stand for hits; n = inactive; u = inconclusive; x = no result shown; ! = not confirmed by another sample; [ ] = dose if it differs, or a comment. Most compounds without a hit are left out; they make up all but 15% or so of the library. Unless noted, calls follow the shape of the dose curve; as a rule, active = well fitted curve in the direction sought with a large enough effect; inconclusive = small, poorly fitted or top-dose-only effect, or another doubt; inactive = no such curve, though single readings can be large; an effect the other way counts as inactive or inconclusive.

SMILES	HCV inh	Pf growth 96h	Sm TGR block	HCMV antiviral	Pf growth 48h	SARS PLpro yeast
COc1cc(/C=C2\C(=O)NC(=O)N(c3ccccc3)C2=O)cc(OC)c1O	n	x	n	n	n	n
O=S1(=O)NC(=NCC(c2ccco2)N2CCCCC2)c2ccccc21 (configuration not stated)	n	13µM	n	n	u	n
CCOc1cc(C)nc(NCc2ccccc2)n1	n	u	n	n	x	n
Cn1nc(C(F)(F)F)c(/C=N/OC(=O)c2ccccc2)c1Cl	n	n	n	n	n	n
COC(=O)c1c(NC(=O)COC(=O)c2ccc(O)cc2)sc2c1CCCCC2	3.16µM	u	n	n	u	n
Cc1cc2oc(=O)cc(-c3cc4ccccc4o3)c2cc1O	u	2.62µM	n	n	7.38µM	n
CC(NCC1(N2CCOCC2)CCCCC1)C(=O)N1CCc2ccccc21 (configuration not stated)	n	x	n	n	u	n
CC(=O)[C@@]1(O)[C@H](C)CC2C3CC=C4CC(OP(=O)(O)O)CC[C@]4(C)C3CC[C@@]21C (some centres not stated)	n	n	n	n	n	n
Cc1ccc(NC(=O)CSC(C)C(=O)OCC(=O)N2CCN(C(=O)c3ccco3)CC2)cc1 (configuration not stated)	n	n	50.1µM	n	n	n
CCn1cc(S(=O)(=O)c2ccc(C)cc2)c(=O)c2cc(F)c(N3CCCCCC3)cc21	x	x	n	n	x	x
Cc1ccc(OCC(=O)Nc2sc3c(c2C#N)CCC3)cc1	n	n	n	n	n	n
CCOc1ccc(S(=O)(=O)N2CCN(C(=O)c3cc(-c4ccccc4)nn3-c3ccccc3)CC2)cc1	u	u	n	n	u	n
CCOc1ccc(OCc2ccc(C(=O)Nc3cccnc3)o2)cc1	n	9.3µM	n	n	12µM	n
C#CCOCCOCCOCCNc1nc(N2CCN(C(=O)[C@H](CCC(=O)O)n3cc(C(N)CC(C)C)nn3)CC2)nc(N2CCN(C(=O)[C@H](Cc3ccc(O)cc3)n3cc(C(N)[C@H](C)CC)nn3)CC2)n1 (some centres not stated)	x	n	40µM	x	n	n
COc1ccc(C(=O)c2c3ccccc3[n+]([O-])n2CCCN)cc1	n	n	u	-95.5!	u	n
COc1cc(C2C(C#N)=C(N)Oc3cc(C)n(CC4CCCO4)c(=O)c32)cc2c1OCO2 (configuration not stated)	n	u	45µM	n	u	n
CC(Oc1ccccc1)C(=O)Nc1c(C(=O)Nc2cccc(F)c2)oc2ccccc12 (configuration not stated)	x	x	n	n	x	x
CCN(CC)CCNC(=O)c1ccc(NC(=O)c2cn(-c3ccccc3)nc2-c2cccs2)cc1	11µM	u	n	-98	12µM	n
COc1cc(OC)c2c(-c3ccccc3)cc(=O)oc2c1C(CCN1CCOCC1)c1ccc(N(C)C)cc1 (configuration not stated)	u	x	x	n	x	n
Cc1ccccc1S(=O)(=O)Cc1ccc(C(=O)N2CC(C)CC(C)C2)o1 (configuration not stated)	n	16.5µM	u	u	x	n
Cc1cccc(-n2c(O)c(C=Nc3ccccc3O)c3ccccc3c2=O)n1	u	n	n	-64	u	n
Cc1ccc(C(=O)N/C(=C/c2ccco2)C(=O)N2CCC(C)CC2)cc1	n	u	50µM	n	u	n
COCC(C)n1c(SCC(=O)Nc2sccc2C(N)=O)nc2ccccc2c1=O (configuration not stated)	u	u	n	n	9.28µM	n
CCOC(=O)c1cccc(-n2c(C)nc3ccccc3c2=O)c1	n	9.3µM	n	n	n	n
Cc1ccc(C(=O)C[n+]2cc(Br)cc(Br)c2)cc1	n	u	n	n	n	n
SMILES	HCV inh	Pf growth 96h	Sm TGR block	HCMV antiviral	Pf growth 48h	SARS PLpro yeast
Cc1ccc(S(=O)(=O)N2CCC(C(=O)Nc3cc(C(F)(F)F)ccc3N3CCOCC3)CC2)cc1C	u	9.28µM	n	n	u	n
O=C(C1CCCN(c2ncnc3c2nc2n3CCCCC2)C1)N1CCN(c2ccccc2)CC1 (configuration not stated)	u	u	n	-62.0	u	u
Cc1ncc(CN2CCCC(CCC(=O)NCc3ccccc3F)C2)s1 (configuration not stated)	n	n	n	n	n	n
O=C1C(Cc2ccccc2)Nc2ncnc(N3CCOCC3)c2N1Cc1ccc(Br)cc1 (configuration not stated)	u	u	u	n	13.1µM	n
CCOC(=O)N1CCc2c(sc(NCc3cccs3)c2C(=O)Nc2ccc(OC)cc2OC)C1	x	x	u	-91	x	x
O=C(C1=C(O)C(=O)N(CCN2CCOCC2)C1c1ccc(F)cc1)c1cccs1 (configuration not stated)	n	n	n	u	n	n
COc1ccc(C)cc1-n1c(SCC(=O)NCC2CCCO2)nc2c([nH]c3ccccc32)c1=O (configuration not stated)	8.91µM	u	n	n	9.28µM	n
CN(CC1CCCN(CCc2cccc(C(F)(F)F)c2)C1)C(=O)c1ccco1 (configuration not stated)	n	n	n	n	n	n
O=C(C1CCC(C(=O)N2CCc3ccccc32)CC1)N1CCc2ccccc21 (configuration not stated)	n	8.28µM	n	n	n	n
Cn1c(N2CCN(S(=O)(=O)c3ccc(Cl)cc3)CC2)nc2ccccc21	n	n	n	-61	n	n
CCc1cccc(NC(=O)CCN2C(=O)c3ccccc3Sc3ncccc32)c1	x	x	45µM	u	x	x
CCC(C(=O)Nc1cc(C(=O)Nc2cc(C)ccn2)ccc1Cl)c1ccccc1 (configuration not stated)	n	8.3µM	n	n	8.3µM	n
Cc1ccc2cc(C(c3nnnn3C3CCCC3)N(Cc3ccccc3)Cc3ccco3)c(=O)[nH]c2c1 (configuration not stated)	n	u	n[11.4 µM]	n	x	n
O=C1NC(=S)S/C1=C\C=C\c1ccc([N+](=O)[O-])o1	u	0.294µM	2.24µM	-99.8	0.294µM	n
CCc1cc2cc(C(=O)Nc3ccc(C)cc3)sc2s1	n	2.3µM	n	-67	u	n
CC1CCCCN1S(=O)(=O)Cc1ccccc1Cl (configuration not stated)	n	n	n	u	n	n
CCn1c(C(=O)NCc2ccc(C)cc2)cc2sc(Cl)cc21	x	x	n	u	x	x
COc1ccccc1Cn1c(CNS(=O)(=O)c2cccc([N+](=O)[O-])c2)nc2cccnc21	x	x	n	n	x	x
COC(=O)N/N=C/c1ccccc1OCc1ccccc1	n	n	n	u	n	n
CN1CCN(C(=O)/C=C/c2ccccc2)CC1	n	n	n	n	n	n
O=C(CCNC(=O)OCc1ccccc1)NC1CCCCC1	n	3.7µM	n	u	n	n
CCOc1ccc(CCNC(=O)C2CCN(S(=O)(=O)c3ccc(C)cc3)CC2)cc1OCC	x	u	n	n	n	n
COc1ccc(C2CC(O)(c3ccccc3)Oc3cc(OC)ccc32)cc1 (configuration not stated)	4.47µM	u	n	n	11.7µM	n
